# Screening results (PubChem)
# A selection: hits, their analogues and other compounds. The true share with any hit is near 0.95%.
# Giardia FBPA inh – blocks Giardia fructose-bisphosphate aldolase activity | A8B2U2 | purified Giardia FBPA | Potency, µM (doses to about 59.6 µM), inactives show at the top dose activity, negative = inhibition, usual class: inhibitors | 0.71% of 290,000 active | AID 2451; further: nearly all actives have a fitted effect of over 55% in size
# Target sequence (A8B2U2 whole entry, looked up): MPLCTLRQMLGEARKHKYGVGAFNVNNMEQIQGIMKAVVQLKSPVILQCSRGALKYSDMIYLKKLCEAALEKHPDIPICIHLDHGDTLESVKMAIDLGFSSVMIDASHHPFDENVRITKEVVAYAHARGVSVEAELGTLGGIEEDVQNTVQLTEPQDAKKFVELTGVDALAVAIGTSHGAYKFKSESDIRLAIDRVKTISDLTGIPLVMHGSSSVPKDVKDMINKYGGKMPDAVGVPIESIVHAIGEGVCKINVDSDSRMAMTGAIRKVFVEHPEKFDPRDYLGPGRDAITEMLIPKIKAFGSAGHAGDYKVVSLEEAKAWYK
#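 Giardia FBPA (40 nM reagent) was preincubated 10 min at RT with compound (up to 57.5 uM final), then substrate plus GAPDH/TPI/NAD/arsenate coupling system with diaphorase/resazurin was added; resorufin fluorescence (525/598 nm) was read after 20 min.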
# TbPYK inhibitor – T. brucei pyruvate kinase inhibition; 0.12% of 410,000 active; Potency, µM (top dose mostly 76.8 µM), without a hit: top-dose activity, negative = inhibition, usual class: inhibitors; Q57TT1; TbPYK enzyme, Kinase-Glo Plus ATP luminescence, 45 min; AID 624173; further: nearly all actives have a fitted effect of over 50% in size
#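 In this concentration-response screen, enzyme-free wells defined baseline while DMSO plates tracked drift. Each reaction combined TbPYK, substrate, compound and 130 uM ADP for 45 min at room temperature. Kinase-Glo Plus luminescence gave the signal.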
# LmPK inh – blocks Leishmania mexicana pyruvate kinase activity | 0.37% of 290,000 active | purified LmPK, Kinase-Glo ATP luminescence, 1 h | Potency, µM (titrated, usually from 57.5 µM), for the others: top-dose activity change, negative = inhibition, actives largely listed as inhibitors | Q27686
#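 Pyruvate kinase activity monitored as ATP production (luciferase luminescence). Conditions: 0.1 nM enzyme, 0.5 mM PEP, 0.1 mM ADP, 1 h, RT; normalized against uninhibited and no-enzyme wells.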
# RE007 growth inh – less growth of the S. pombe RE007 Vpr strain; S. pombe RE007 Vpr strain, BacTiter-Glo ATP luminescence, 24 h; Potency, µM (titrated, usually from 92.2 µM), for the others: at the top dose activity change, negative = less growth, usual class: inhibitors; 0.21% of 360,000 active; active means well fitted falling curve with a large enough effect; inconclusive means small, poorly fitted or top-dose-only effect; inactive means no such curve, though single readings can be large or run the other way; further: nearly all actives have a fitted effect of over 50% in size
#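 Fission yeast RE007 carrying one integrated HIV-1 vpr copy, seeded at OD 0.01 in PMG+AL medium with 23 nL pinned compound. Grown 24 h at 30 degrees; viability read by BacTiter-Glo luminescence after 5 min.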
# Numbers without * were called inactive; ? = inconclusive; / = no result shown; [ ] = remark or other dose. Unless noted, the call rests on the fitted dose curve; in most records, active means well fitted curve in the direction sought with a large enough effect; inconclusive means small, poorly fitted or top-dose-only effect, or another doubt; inactive means no such curve, though single readings can be large; an effect the other way counts as inactive or inconclusive. On the % scale 0 is the no-effect control and ±100 the full control effect; potency means the concentration at half of the fitted maximal effect.
SMILES,Giardia FBPA inh,TbPYK inhibitor,LmPK inh,RE007 growth inh
O=C(Nc1cccnc1Cl)c1ccc(Cl)cc1,-1%,1%,-1%,1%
CN(C)c1ccc(N/C=C/C(=O)c2ccc(F)cc2)cc1,-30%,?,14µM*,-19%
COc1ccc(-c2coc3cc(O)ccc3c2=O)c(O)c1O,18µM*,/,/,/
Cc1ccc(NCc2n[nH]c(=S)n2-c2ccccc2)cc1,-2%,2.8µM*,2%,6%
CCOC(=O)C1=C(O)c2ccccc2C(=O)/C1=C\c1ccc(CC)cc1,7.9µM*,?,?,?
O=[As](O)(O)c1ccc(N=Nc2ccc(O)cc2)cc1,3%,-2%,-7%,/
CCCCOc1ccc(C(=O)CCN2CCOCC2)cc1,-2%,-14%,1%,?
O=C(C#Cc1ccccc1)c1ccco1,-3%,4%,-4%,8.9µM*
CCOC(=O)c1c(NS(=O)(=O)c2ccc(Br)cc2)sc2c1CCC2,/,28µM*,/,9%
COc1cccc(NC(=O)CN(C)CC(=O)Nc2ccc3c(c2)OCO3)c1,/,4%,/,39%
CC1=C(n2nnc([N+](=O)[O-])n2)C(c2cccnc2)C(C#N)=C(N)O1 (stereo unspecified),5µM*,1%,-1%,4%
CCc1ccc(CNc2ccc(O)cc2)cc1,4µM*,2%,-1%,-3%
CO/N=C(/C(=O)N[C@@H]1C(=O)N2C(C(=O)O)=C(CSC(=O)c3ccco3)CSC12)c1csc(N)n1 (stereo partly specified),/,0%,/,/
CCOC(=O)c1cccc(NC(=O)CSc2cc(=O)n(C)c3ccccc23)c1,/,-10%,/,/
COc1ccccc1-n1c(-c2ccccc2)c[nH]c1=S,?,?,11µM*,8%
Cc1nnc(C)n1/N=C/c1ccc(O)cc1,-5%,1%,0%,16%
CCN1C(=O)[C@H]2[C@H]3[C@H](O)[C@H](O)C/C(=N/O[C@@H]4O[C@@H](COC(C)=O)[C@@H](OC(C)=O)[C@@H](OC(C)=O)[C@H]4OC(C)=O)[C@H]3CC[C@@H]2C1=O,0%[12.9 µM],/,/,/
CN(C)CCNC(C(=O)Nc1cccc(S(=O)(=O)N2CCOCC2)c1)c1ccccc1 (stereo unspecified),/,5%,/,-10%
COc1ccc2c(c1)CCc1cn3nc(C)cc3nc1-2,18µM*,1%,2%,-22%
CC(C)c1ccc(NC(=O)C2CCCN2S(=O)(=O)c2ccc3nc(-c4ccccc4)[nH]c3c2)cc1 (stereo unspecified),/,2%,/,/
COC(=O)CCC(=O)OC1(C)C(=O)C2=CN(CCN3CCOCC3)C(c3ccc(OC)cc3)=CC2=C(Br)C1=O (stereo unspecified),0.56µM*,/,-2%[11.5 µM],/
O=C1c2ccccc2C(=O)C1c1nccc2ccccc12,-7%,-18%,-24%,-5%
O=[N+]([O-])c1ccc(N/N=C/c2ccc(O)c(O)c2O)c(S(=O)(=O)N2CCOCC2)c1,10µM*,?,-17%,-1%
Clc1cccc(Cc2c(-c3ccco3)nc3ccc(Cl)cn23)c1,/,20µM*,/,?
COc1ccc(N2C(=O)/C(=C/c3cccs3)C(=O)NC2=S)cc1,-6%,?,15%,24%
SMILES,Giardia FBPA inh,TbPYK inhibitor,LmPK inh,RE007 growth inh
O=C(c1ccncc1)N1CCC2(CC1)CCN(c1ccncc1)CC2,1%,0%,/,/
O=C(NC(=S)Nc1ccccc1)c1ccc(Br)o1,-13%,-2%,0%,9%
[O-][n+]1cccc2cccc(O)c21,/,-6%,/,25%
COC(=O)CCC(=O)OC1(C)C(=O)C2=CN(CCCCO)C(c3ccc(OC)cc3)=CC2=C(Br)C1=O (stereo unspecified),5µM*,/,0%,/
S=c1[nH]nc(C2CCCCC2)n1/N=C/c1cccc(Br)c1,13%,-12%,1%,5%
CCOc1ccc(CNc2ccc(N3CCN(Cc4ccccc4)CC3)cc2)cc1,-18%,4%,0%,-21%
CC(=O)N1CCC2(CC1)CCN(c1ccccn1)CC2,-4%,0%,/,/
O=[N+]([O-])c1cc(-c2ncccn2)c([N+](=O)[O-])s1,16µM*,-27%,-14%,?
CCC(NC(C)C)C(O)c1ccc(O)c(O)c1 (stereo unspecified),2.8µM*,-7%,-16%,7%[18.4 µM]
O=C(N/N=C/c1ccc(N2CCCCC2)o1)c1ccccc1,-28%,22µM*,-13%,-9%
C=C1N(C)c2cc([N+](=O)[O-])c(N)cc2C1(C)C,4.5µM*,-15%,-8%,-28%
CN1CCN(C(=O)c2sc(=S)n(-c3ccccc3)c2N)CC1,5.6µM*,?,-4%,2%
COc1ccc(Br)cc1CNc1ccc(O)cc1,16µM*,1%,2%,?
O=C(/C=C\Nc1ccccn1)c1ccc(Cl)cc1,2%,-15%,13µM*,-19%
O=C(N/N=C/c1cccc(O)c1)N/N=C/c1cccc(O)c1,0%,-15%,1%,-2%
Cc1ccccc1/C(N)=N/OC(=O)c1ccc(F)cc1,0%,-12%,16µM*,-10%
CC(=O)[O][Hg][c]1ccccc1,18µM*,?,/,/
CC(=O)OC[C@@H]1O[C@H](C/C=N\OC[C@@H](C)[C@H](OCc2ccccc2)C(C)C)C=C[C@@H]1OC(C)=O,2%[12.9 µM],/,/,/
O=C(CSc1ccc(-c2ccco2)nn1)c1ccc(F)cc1,-25%,20µM*,-8%,-11%
CCn1c(C)nc2cc(-c3nc4n(n3)Cc3ccccc3-4)ccc21,-9%,?,16µM*,5.6µM*
CCCC(=O)O[C@]1(C(=O)COC(=O)CC)[C@@H](C)C[C@H]2[C@@H]3CCC4=CC(=O)C=C[C@@]4(C)[C@@]3(F)[C@H](O)C[C@@]21C,/,6%,/,/
C/C(=C\C(=O)Nc1ccccc1C(=O)O)c1ccc2ccccc2c1,/,-3%,/,/
CCOC(=O)Cc1csc(NC(=O)c2ccoc2C)n1,1%,-27%,14µM*,-30%
COC(=O)CCC(=O)OC1(C)C(=O)C2=CN(C(CO)CO)C(c3ccc(OC)cc3)=CC2=C(Br)C1=O (stereo unspecified),0.63µM*,/,-2%[11.5 µM],/
CC(C)CCn1c(=O)c2ccccc2n2c(=S)[nH]nc12,29%,?,-5%,-17%
SMILES,Giardia FBPA inh,TbPYK inhibitor,LmPK inh,RE007 growth inh
COCCn1c(C)cc(O)c(C(c2cccc(F)c2)N2CCN(c3ccccc3)CC2)c1=O (stereo unspecified),/,-1%,/,/
CC1=C/C(=C(\c2cc(C)c(O)c(Br)c2)c2ccccc2S(=O)(=O)O)C=C(Br)C1=O,?,?,7.9µM*,?
COc1ccc(Br)cc1C1CC(=O)N2CN(C)CSC2=C1C#N (stereo unspecified),?,?,-9%,-12%
CCOc1cccc(CNc2ccc(O)cc2)c1OCc1ccc(Cl)cc1,?,-30%,0%,-8%
C=CCn1c(CSc2nc3ccccc3s2)n[nH]c1=S,11%,4.5µM*,?,5%
CCc1cc(OC)c(CC(C)N)cc1OC (stereo unspecified),/,-6%[157 µM],/,/
